Reference: PubChem BioAssay (Tox21)
Where “and” joins values, the source holds several entries; their conditions need not be identical. Equal values may be shown once. Records with an inconclusive call do not appear. Entries that show only a call come without a potency. Calls of active or inactive are those of the source. Calls come from the whole dose curve; as a rule, active = well fitted cell-killing curve with a large enough effect in the repeat runs (not every such curve was filed as active); inconclusive = weak or mixed curves, or effect the other way; inactive = no such curve, though single readings can be large or run the other way.

experiment: qHTS assay to identify small molecule antagonists of the estrogen related receptor signaling pathway with the pleiotropic PPARgamma coactivator (PGC) from Tox21 10K library - cell viability counter screen (AID 1224840); conditions: PGC/ERR reporter cells viability, CellTiter-Fluor, 17.5 h; series mostly up to 92.4 µM; note: nearly all actives have a fitted effect of over 40% in size
From the text: National Center for Advancing Translational Sciences [NCATS]
NIH Chemical Genomics Center [NCGC]
U.S. Environmental Protection Agency [EPA]
National Institutes of Environmental Health Sciences [NIEHS]
National Toxicology Program [NTP]
U.S. Food and Drug Administration [FDA]
Estrogen related receptors (ERRs), the first orphan nuclear receptors discovered, play an important role in the control of cellular energy metabolism. ERRs are required for high-energy production in response to the environmental challenges. The pleiotropic PPARgamma coactivator (PGC) is a major partner of ERR and a key regulator in energy homeostasis. Together they have been implicated in the etiology of metabolic disorders such as Type 2 diabetes and metabolic syndrome. ERR-alpha was also identified as an adverse marker for breast cancer progression; ERR-alpha-positive tumors have a poor prognosis. To screen and to identify environmental compounds that perturb the ERR and PGC/ERR signaling pathways could provide valuable information for potential therapeutic or preventive measures in the treatment of metabolic disease. To differentiate true PGC/ERR antagonists or agonist from cytotoxic substances, the assay is multiplexed with cell viability assay.
Tox21 Assay Protocol Summary:
The PGC/ERR cells were dispensed at 2,000 cells/5 ul/well in 1536-well white plates using a Multidrop dispenser. After the assay plates were incubated at a 37 C/5% CO2 incubator for 6 hours, 23 nL of compounds dissolved in DMSO, positive and negative controls or DMSO only was transferred to the assay plate by a pin tool. The plates were incubated at 37 C for 17.5 hours. 1 ul/well of CellTiter-Fluor reagent was added into the assay plates using a Flying Reagent Dispenser. After 30-minute incubation at 37 C/5% CO2, the fluorescence intensity in the plates was measured using a ViewLux plate reader.
Potency is the fitted concentration of half-maximal effect.

| Compound | Potency |
| --- | --- |
| CCOP(=O)(OCC)Oc1nc(Cl)c(Cl)cc1Cl | inactive |
| CSSC | inactive |
| [O]=[Cr](=[O])([OH])[O][Cr](=[O])(=[O])[OH] | 3.85 µM (active) |
| CC(C)=CCN1CC[C@@]2(C)c3cc(O)ccc3C[C@@H]1[C@@H]2C | inactive |
| CCC(C)Nc1c([N+](=O)[O-])cc(C(C)(C)C)cc1[N+](=O)[O-] (stereo not given) | inactive |
| C#CCO | inactive |
| O=P(Cl)(Cl)Cl | inactive |
| C=C(C)C(=O)[O][Sn]([CH2]CCC)([CH2]CCC)[CH2]CCC | 0.864 µM (active) |
| [O-][Cl+3]([O-])([O-])O | inactive |
| C[C@]12Cc3cn[nH]c3C[C@@H]1CC[C@@H]1[C@@H]2CC[C@@]2(C)[C@H]1CC[C@]2(C)O | inactive |
| CC(Cc1ccc2c(c1)OCO2)NO (stereo not given) | inactive |
| CC(=O)O.CC(=O)O.CC(=O)O.CC(=O)O.CC(=O)O.CC(=O)O.CC(=O)O.O.O.[Cr].[Cr].[Cr] | inactive |
| COP(=S)(OC)Oc1nc(Cl)c(Cl)cc1Cl | inactive |
| O=C1C2(Cl)C3(Cl)C4(Cl)C(Cl)(Cl)C5(Cl)C3(Cl)C1(Cl)C5(Cl)C24Cl (stereo not given) | 47.8 µM (active) and 58.5 µM (active) |
| c1cc[n+]2c(c1)-c1cccc[n+]1CC2 | inactive |
| CC(Cl)CCl (stereo not given) | inactive |
| CC(C)C(Nc1ccc(C(F)(F)F)cc1Cl)C(=O)OC(C#N)c1cccc(Oc2ccccc2)c1 (stereo not given) | inactive |
| COc1c2c(cc3c1OCO3)CCN(C)C2 | inactive |
| CC(C)=CC1C(C(=O)OC(C#N)c2cccc(Oc3ccccc3)c2)C1(C)C (stereo not given) | inactive |
| CC(Cc1ccc(OCC(=O)O)cc1)NCC(O)c1csc(C(F)(F)F)n1 (stereo not given) | inactive |

| Compound | Potency |
| --- | --- |
| COCCC#N | inactive |
| CC(=O)[O-].CC(=O)[O-].CC(=O)[O-].[Cr+3] | inactive |
| CCCCCON=O | inactive |
| [C-]1=CC=CC1.[Cl][Zr+2][Cl].c1cc[cH-]c1 | inactive |
| CCO/N=C(\CC)C1=C(O)CC(c2c(C)cc(C)cc2C)CC1=O (stereo not given) | inactive |
| CCC(OC(C)=O)C(CC(C)NC)(c1ccccc1)c1ccccc1 (stereo not given) | 69.2 µM (active) |
| COC(=O)C(C)N(C(=O)c1ccco1)c1c(C)cccc1C (stereo not given) | inactive |
| Clc1ccc(C2(Cn3cncn3)OCCO2)c(Cl)c1 | inactive |
| O=[N+]([O-])c1ccc(Cl)c(Cl)c1Cl | inactive |
| CC(C)NCC(O)c1ccccc1Cl (stereo not given) | inactive |
| c1csc(-c2ccc(-c3cccs3)s2)c1 | inactive |
| CN1[C@@H]2CC[C@H]1CC(O)C2 (stereo not given in full) | inactive |
| OCC(Br)CBr (stereo not given) | inactive |
| CN/C(=N\[N+](=O)[O-])NCc1cnc(Cl)s1 | inactive |
| N#CC(C#N)=NNc1cccc(Cl)c1 | 7.7 µM (active) |
| CN(C)CCc1c[nH]c2ccccc12 | inactive |
| CCCCC(CC)COC(=O)OOC(C)(C)C (stereo not given) | inactive |
| C=Cc1cccc(CCl)c1 | inactive |
| Nc1cc(Cl)ccc1Cl | inactive |
| CC(Cc1ccc(O)cc1)NCC(O)c1cc(O)cc(O)c1 (stereo not given) | inactive |
